# Tau fluor cs: counter-screen for tau fibril formation inhibitors. Potency, µM (series often up to 57.7 µM). 0.93% of 280,000 active. tau K18 P301L Alexa594 fluorescence, heparin fibrillization; further: nearly all actives have a fitted effect of over 55% in size
#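 Human tau K18 P301L (15 uM unlabeled, 0.24 uM Alexa 594-labeled) in 100 mM sodium acetate pH 7 with 20 uM heparin, 6 hr at 37 C. ThT 30 uM added, 1 hr ambient; Alexa 594 FP and total fluorescence read at 555/632 nm.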
# USP1-UAF1 inh: blocks the human USP1/UAF1 deubiquitinase complex. O94782. recombinant USP1/UAF1, Ub-Rhodamine cleavage fluorescence. Potency, µM (titrated, usually from 57.1 µM), hits mostly inhibitors. 0.23% of 390,000 active. AID 743255; further: nearly all actives have a fitted effect of over 60% in size
#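 High-throughput fluorogenic screen: 1nM USP1/UAF1 complex, Ub-Rho substrate 150nM final, 50mM HEPES pH 7.8 with 0.5mM EDTA, 0.1 mg/ml BSA, 1mM TCEP and 0.01% Tween-20.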
# Tau FP inhib: inhibitors of human tau fibril formation. P10636. K18 P301L tau heparin fibrillization, Alexa594 FP, 6 h. Potency, µM (highest dose often 57.7 µM), hits mostly inhibitors. 0.39% of 280,000 active. AID 1468; further: nearly all actives have a fitted effect of over 55% in size
# Target sequence (P10636 561-689 P618L limits assumed): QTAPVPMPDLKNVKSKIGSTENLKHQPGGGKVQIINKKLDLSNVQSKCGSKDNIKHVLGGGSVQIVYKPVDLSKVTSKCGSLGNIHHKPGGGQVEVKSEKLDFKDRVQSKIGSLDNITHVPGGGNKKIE
#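 Compound effects on tau fibrillization are measured by Alexa 594 fluorescence polarization (ex 555, em 632 nm). K18 P301L tau is used at 15 uM with 0.24 uM labeled tracer, and 20 uM heparin induces aggregation over 6 hr at 37 C.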
# Tau ThT inhib: inhibitors of human tau fibril formation, thioflavin T binding; P10636; recombinant tau K18 P301L (four-repeat tau fragment), heparin-induced fibrillization, ThT fluorescence; Potency, µM (top dose mostly 57.4 µM), most hits filed as inhibitors; 2.1% of 270,000 active; further: nearly all actives have a fitted effect of over 55% in size
#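 Aggregation was driven by heparin (20 uM final) acting on recombinant tau […] bearing P301L in 100 mM sodium acetate pH 7; fibrils were detected with Thioflavin T.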
# Coupling enz: counter-screen for Giardia aldolase inhibitors: coupling enzyme system. activity change, negative = inhibition, % at 58.2 µM, hits read low. 0.67% of 290,000 active. coupling enzyme system counterscreen, AmpLite Red fluorescence. AID 2472; in the data active means activity change below about -30%
#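 Counterscreen lacking aldolase: glyceraldehyde-3-phosphate coupling-enzyme reagent preincubated 10 min at RT with compound (at 57.5 uM final), then substrate/coupling system with AmpLite Red added; fluorescence read at 525/598 nm after 20 min RT.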
# Numbers stand for hits; n = inactive; u = inconclusive; x = no result shown; [ ] = remark or other dose. This is a sample that favours compounds with a hit; in the whole collection about 2.3% have one here. Unless noted, the call rests on the fitted dose curve; in most records, active means well fitted curve in the direction sought with a large enough effect; inconclusive means small, poorly fitted or top-dose-only effect, or another doubt; inactive means no such curve, though single readings can be large; an effect the other way counts as inactive or inconclusive.
SMILES,Tau fluor cs,USP1-UAF1 inh,Tau FP inhib,Tau ThT inhib,Coupling enz
CC1=C(n2nnc([N+](=O)[O-])n2)C(c2cccnc2)C(C#N)=C(N)O1 (stereo not drawn),n,n,n,u,-67
Cc1cc(C)c2nc(N3CCCN(C(=O)c4ccco4)CC3)c(C#N)cc2c1,n,n,n,u,-39
CCN1CCN(c2cc(N3CCN(C(=O)c4ccco4)CC3)c3c4c(onc24)-c2ccccc2C3=O)CC1,x,u,x,x,-30.4
Cc1ccc(Cl)cc1N1CCN(C(=O)c2cnc(N3CCOCC3)c3ccccc23)CC1,n,u,n,n,x
COc1ccc(N2C(=O)C(Cl)=C(N3CCCC(C)C3)C2=O)cc1 (stereo not drawn),u,n,28.2µM,15.8µM,n
COc1cccc(/C=N/NC(=O)c2cc(-c3ccccn3)nc3ccccc23)c1O,x,n,x,x,x
Cc1nn(C)c(C)c1N1C(=O)c2cccc3c(Br)ccc(c23)C1=O,n,n,n,n,n
COc1ccc(C(=O)Nc2nc3c(s2)Cc2cc(OC)ccc2-3)cc1,4µM[quencher],n,n,2µM,x
CC(C)c1ccc(N2C(=O)CSC23C(=O)N(C)c2ccccc23)cc1 (stereo not drawn),n,n,n,n,x
COc1ccc(Cl)cc1NC(=O)CN(c1cc(C)cc(C)c1)S(=O)(=O)c1c(C)n[nH]c1C,u,n,u,n,x
O=[N+]([O-])c1cc([N+](=O)[O-])c2cccnc2c1Oc1ccccc1O,n,n,n,u,n
O=C1C(Nc2ccccc2)=C(NS(=O)(=O)c2ccccc2)C(=O)c2ccccc21,n,n,n,u,n
CC(=O)Nc1ccc2ccccc2c1,n,n,n,n,n
CCOc1ccccc1CNC(=O)C1CCN(S(=O)(=O)c2c(C)noc2/C=C/c2ccc(C)cc2)CC1,n,n,n,n,x
Cc1ccc(-c2ccccc2NC(=O)CS(=O)CC(=O)Nc2ccc(C)c(Cl)c2)o1 (stereo not drawn),x,u,x,x,n
Cc1ccc2nc(/C(C#N)=C/c3ccc(-c4ccccc4C(=O)O)o3)[nH]c2c1,x,31.6µM,x,x,n
CC1CCCCN1C(=O)CSc1c2c(nc3cc(Cl)ccc13)CCCC2 (stereo not drawn),n,n,n,u,x
CC1(c2ccccc2)CC(C)(C)N2C(=O)C3(C(C#N)=C(N)Oc4cc(O)ccc43)c3cccc1c32 (stereo not drawn),u,n,25.1µM,n,n
COc1ccc(-c2nnc(SCC(=O)N3CCC(C)CC3)o2)cc1,n,u,n,n,x
COc1ccc(C(=O)Oc2ccc(C(c3c(C)[nH][nH]c3=O)c3c(C)[nH][nH]c3=O)cc2OC)cc1,n,n,n,n,x
COc1ccccc1Nc1c2c(nc3ccc(NC(=O)c4ccc(N(C)C)cc4)cc13)CCCC2,11µM[quencher],n,n,16µM,x
CC1(C)CC(=O)/C(=C(\O)Cc2ccccc2)C(=NCCCCCC(=O)O)C1,n,n,n,n,n
Cc1ccc(Cl)cc1Nc1nc(-c2sc(NC(=O)c3ccccc3)nc2C)cs1,u,x,n,u,n
COc1cccc(S(=O)(=O)N(C)C[C@H]2Oc3cc(Br)ccc3S(=O)(=O)N([C@@H](C)CO)C[C@H]2C)c1,x,18µM,x,x,x
CC1CC(=O)C2=C(C1)Nc1ccccc1N=C2 (stereo not drawn),n,n,n,n,n
SMILES,Tau fluor cs,USP1-UAF1 inh,Tau FP inhib,Tau ThT inhib,Coupling enz
Cc1ccc2nc(-c3ccc(N)cc3)sc2c1,u,n,n,5.6µM,n
CC1CCCCN1c1c(S(=O)(=O)c2ccc(Cl)cc2)cnc2ccccc12 (stereo not drawn),n,n,n,n,x
C[C@H](CO)N1C[C@H](C)[C@@H](CN(C)C(=O)Nc2ccc(F)cc2)OCc2cnnn2CCCC1=O,x,n,x,x,x
C/C=C/C1=CC2=CC(=O)C(C)(OC(=O)c3c(C)cc(O)cc3O)C(=O)C2=CO1 (stereo not drawn),n,x,n,u,n
Cn1cccc1/C=C(/C#N)C(N)=S,n,n,n,u,n
c1ccc(-c2csc(Nc3cccnc3)n2)nc1,n,n,n,u,n
O=C(Oc1ccccc1C(=O)Nc1ccccc1)c1ccc(Br)c([N+](=O)[O-])c1,u,n,u,10µM,n
Cc1nc2ccc(S(=O)(=O)N(CC(=O)Nc3ccc(Cl)cc3)Cc3ccccc3)cc2s1,n,n,n,n,x
Cn1c(N=Nc2ccc(N3CCOCC3)cc2)[n+](C)c2ccccc21,4µM[quencher],n,14µM,1µM,n
O=C(N/N=C\c1ccc([N+](=O)[O-])o1)c1cncc(Br)c1,n,n,n,x,n
C[C@H](NC(=O)c1[nH]cnc1C(=O)Nc1ccc(Cl)cc1)C(=O)OC(C)(C)C,u,n,25µM,n,n
O=C(NNc1ccc(C(F)(F)F)cc1[N+](=O)[O-])c1ccc(NS(=O)(=O)c2ccc(F)cc2)cc1,11µM[quencher],n,u,14µM,n
COc1ccc(NC(=O)CCCn2c(=O)c3cccn3c3cccnc32)cc1Cl,n,n,n,n,x
COc1ccc(OCCNc2cc(N3CCCCC3)ccc2[N+](=O)[O-])cc1,u,n,u,u,n
COC(=O)c1[nH]c2cc(OC)c(OC)cc2c1/C=N/Nc1ccccc1,x,n,x,x,n
COc1ccc(C2=NN(S(C)(=O)=O)C(c3cn(-c4ccccc4)nc3-c3cccs3)C2)cc1 (stereo not drawn),u,n,20µM,n,x
Cc1ccc(O)c(C(=O)/C=C/c2ccc3c(c2)OCCO3)c1,n,n,n,15.8µM,n
O=C(O)c1ccc2c(c1)[C@@H]1C=CC[C@@H]1[C@H](c1ccccn1)N2,x,32µM,x,x,x
CCCC(=O)NC(c1cccs1)c1cc([N+](=O)[O-])c2cccnc2c1O (stereo not drawn),n,n,n,u,-32
CC(=O)[C@@H]1[C@@H]2C(=O)N(C3CCCCC3)C(=O)[C@@H]2C2c3ccccc3C=CN21 (stereo partly drawn),n,x,n,u,x
Nc1ccccc1C(=O)/C=C\c1ccc2c(c1)OCO2,u,x,n[11.6 µM],1.26µM,n
COc1cccc(OC)c1OCC(O)CN1CCN(c2ccccc2)CC1 (stereo not drawn),n,n,n,u,n
CCOC(=O)c1nnc(-c2ccccc2)nc1Oc1ccccc1Cl,u,n,n,14.1µM,n
COc1ccc2ccccc2c1C1CC(=O)N2CN(C)CSC2=C1C#N (stereo not drawn),n,u,22.4µM,22.4µM,n
CCCCCC(=O)N/N=C/c1ccc([N+](=O)[O-])o1,n,n,n,u,n
SMILES,Tau fluor cs,USP1-UAF1 inh,Tau FP inhib,Tau ThT inhib,Coupling enz
O=C1CCCCCN1Sc1ccccc1,n,n,u,14µM,n
CCN(CC)c1ccc(NC(=O)c2ccccc2Br)cc1S(=O)(=O)Nc1ccccc1OC,n,n,u,25µM,n
Cc1ccc(N2CCN(C(=O)c3cnn(-c4ccc(F)cc4F)c3C3CCN(C(=O)OC(C)(C)C)CC3)CC2)c(C)c1,n,n,n,u,x
O=C1NC(=Nc2ccc(O)cc2)S/C1=C/c1ccco1,u,n,n,u,n
Cc1cccc(C2=NN(c3ccccc3)[C@H](CO)[C@H]2c2ccc(F)cc2)c1,32µM[quencher],n,u,u,n
O=C1CC(C(=O)Nc2cccc(Cl)c2)n2ncnc2N1 (stereo not drawn),n,n,n,n,n
COc1ccc2c(c1)NC1(O)c3ccccc3C(=O)C21O (stereo not drawn),n,n,n,n,n
O=c1c(Cl)c(O)c2cccc3c4ccccc4n1c23,u,n,u,14.1µM,n
